# uPA surface inh: inhibitors of cell surface uPA generation; cell surface uPA generation assay, qHTS; Potency, µM (series often up to 38.3 µM), for inactives: top-dose activity change, negative = inhibition, actives largely listed as inhibitors; hit rate 0.31% among 330,000; AID 540303; active = well fitted inhibition curve with a large enough effect; inconclusive = small, poorly fitted or top-dose-only effect; inactive = no such curve, though single readings can be large or run the other way; tested in mouse RAW 264.7 cells; note: potency is the fitted concentration of half-maximal effect; nearly all actives have a fitted effect of over 55% in size
# HT1080 IDH1KD tx: toxicity to HT-1080 IDH1 knockdown cells (counter line). hit rate 2% among 360,000. AID 686971. Potency, µM (top dose mostly 46.1 µM), inactives show top-dose activity, negative = toxicity, usual class: cytotoxic. HT-1080 IDH1 knockdown viability, ATP luminescence, 48 h;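 note: potency is the fitted concentration of half-maximal effect; 0% = DMSO wells and -100% = cell-free medium wells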
#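 Luminescent ATP read-out (CellTiter-Glo, 10 min at room temperature) after 48 h compound exposure at 37 °C gave viability of IDH1-knockdown HT-1080 cells. Activity was normalised to DMSO and cell-free wells, then fitted as concentration-response curves.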
# HT1080NT lethal: kills 2HG-producing HT-1080-NT fibrosarcoma cells. HT-1080-NT fibrosarcoma viability, CellTiter-Glo ATP luminescence, 48 h. Potency, µM (doses to about 46.1 µM), for the others: at the highest dose activity, negative = less viability, hits mostly cytotoxic. hit rate 1.6% among 360,000. AID 686970;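 note: NT is the 2HG producing partner of a matched IDH1 knockdown line; potency is the fitted concentration of half-maximal effect; 0% = DMSO-treated cells and -100% = media-only wells without cells; nearly all actives have a fitted effect of over 55% in size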
#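 Toxicity toward the 2HG-producing NT line was scored as %Activity, normalised to DMSO and no-cell wells, from CellTiter-Glo luminescence after 48 hours' treatment.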
# IL1B secr inh: blocks inflammasome-driven IL-1 beta release; THP-1 LPS/ATP IL-1B secretion, AlphaLISA, 16 h; stronger effect = lower value; activity change, % at 57.5 µM; hit rate 4.7% among 360,000; in the data active = activity change below about -50%; inconclusive = mostly about -30% to -49%
#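 Secreted IL-1B measured by AlphaLISA bead assay after 16 h compound exposure of THP-1 cells; compounds (final up to 57.5 uM) added 1 h before LPS (250 ng/mL) and ATP (1.25 mM) stimulation; lower signal means less secretion.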
# DT40 TDP1 CPT: growth inhibition of DT40 Tdp1-/-;hTDP1 cells with camptothecin (screen for TDP1 inhibitors) | chicken DT40 Tdp1-/-;hTDP1 cells + 20 nM CPT, ATP luminescence, 48 h | Potency, µM (series often up to 46.2 µM), without a hit: top-dose activity change, negative = growth inhibition, usual class: inhibitors | hit rate 12% among 420,000; note: potency is the fitted concentration of half-maximal effect; nearly all actives have a fitted effect of over 55% in size
#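 Chicken DT40 Tdp1-/- cells stably complemented with human TDP1 were seeded at 400 cells/well in medium containing 20 nM camptothecin, exposed to pin-transferred compounds, and grown at 37 °C for at least 48 hr. Viability was read as ATP luminescence.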
# TDP1 cell noCPT: qHTS for Inhibitors of human tyrosyl-DNA phosphodiesterase 1 (TDP1): qHTS in cells in absence of CPT | DT40 Tdp1-/- hTDP1 cells, no CPT, ATP luminescence, 48 h | Potency, µM (top dose mostly 46.2 µM), inactives show at the highest dose activity change, negative = growth inhibition, usual class: inhibitors | hit rate 15% among 420,000 | AID 686978, 2013; note: potency is the fitted concentration of half-maximal effect; nearly all actives have a fitted effect of over 55% in size
#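 DT40 Tdp1-/-;hTDP1 cells, no CPT (DMSO vehicle only), 400 cells/well; compounds pin-transferred; ≥48 hr, 37 °C; CellTiter-Glo 30 min RT dark, luminescence read.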
# Active calls of the source: *; u = inconclusive; x = no result shown; ! = not active in a repeat; [ ] = remark or other dose. Shown are actives, neighbours in structure and some others; about 19% of the full set was active somewhere. Unless noted, calls come from the whole dose curve; as a rule, active = well fitted curve in the direction sought with a large enough effect; inconclusive = small, poorly fitted or top-dose-only effect, or another doubt; inactive = no such curve, though single readings can be large; an effect the other way counts as inactive or inconclusive. Unless noted, % is set by controls: 0 for no effect and ±100 for the full control effect.
SMILES,uPA surface inh,HT1080 IDH1KD tx,HT1080NT lethal,IL1B secr inh,DT40 TDP1 CPT,TDP1 cell noCPT
Cc1ccccc1OCCCn1c(-c2ccc(Cl)cc2)nc2ccccc2c1=O,x,x,x,x,-12.4%,-0.2%
CN(C)CCCNC(=O)OC1CC2CC1[C@H]1CCCCN1C2=O (some centres not stated),x,8.6%,18.7%,22.1,10.7%,-17.5%
COc1cc2c(c(OC)c1OC)-c1ccc(SC)c(=O)cc1C(NC(=O)c1ccccc1)CC2 (configuration not stated),-13.9%,u,u,u,0.0146µM*,0.0164µM*
CCC(C)Sc1ccc([C@@H]2[C@@H]3C(=O)N(C)C(=O)[C@@H]3[C@]3(C(=O)OC)CCCCN23)cc1 (some centres not stated),5.1%,3.7%,2.4%,-24.5,18.4µM*,u
CCCCn1cnc2c(oc3nc4c(cc32)CCCC4)c1=O,u,1.4%,-3.7%,-60.3*,-18.9%,-29.8%
Cc1cccc(N2CCN(C(=O)c3cnn(-c4ccccc4)c3C3CCN(C(=O)OC(C)(C)C)CC3)CC2)c1C,x,x,x,x,u,16.4µM*
COc1ccc(C(=O)N2CCN(c3nc4ccccc4o3)CC2)cc1OC,-3.8%,-1.1%,u,16.7,16.4µM*,20.6µM*
COCCSc1ccccc1C(=O)NCc1cccnc1,1.5%,1.3%,5.1%,-75.9*,8.1%,-15.0%
N/C(=N\OC(=O)Nc1ccccc1)c1ncc([N+](=O)[O-])s1,-9.1%,20.6µM*,u,-64.3*,3.26µM*,8.2µM*
Cc1cnc(C)c(-c2ccc(O)c(CN3CCN(C=O)CC3)c2)n1,x,x,x,x,10.6%,9.2%
O=[N+]([O-])c1ccc2c(c1Nc1ccccc1)=NC1(CCCCC1)N=2,-3.0%,-4.2%,-4.7%,-9.2,u,u
Cc1csc(N=Cc2ccc([N+](=O)[O-])o2)n1,x,-4.2%,-11.0%,-12.1,14.6µM*,10.3µM*
CCOc1ccc2nc(SC3CC(=O)N(c4cccc(OC)c4)C3=O)sc2c1 (configuration not stated),-3.4%,9.9%,11.9%,-2.6,3.26µM*,3.66µM*
CCN1C(=NCCc2ccc([N+](=O)[O-])cc2)N[C@@H](c2ccccc2)[C@H](C(=O)OC)[C@H]1C,-3.2%,0.4%,-10.3%,-23.3,u,14.6µM*
CCN(c1ccccc1)S(=O)(=O)c1ccc(OC)c(NC(=O)c2cc(Cl)ccn2)c1,4.0%,0.3%,-0.9%,9.1,u,u
COC(=O)c1ccc(NC(=O)Cn2c(-c3nonc3N)nc3ccccc32)cc1,4.7%,-13.2%,-5.7%,-5.9,u,-13.1%
Cc1noc(C)c1COc1ccc(C(=O)OCC(=O)Nc2c(C)n(C)n(-c3ccccc3)c2=O)cc1,-5.1%,8.9%,0.4%,38.8,7.5%,3.9%
CC1(C)CC(=O)C(C=NCCN2CCOCC2)=C(O)C1,-7.1%,-0.3%,-6.0%,0.6,-24.3%,-25.5%
C=C1C(=O)[C@]23C[C@H]1CCC2[C@@]1(C)C(C[C@@H]3O)[C@](C)(C(=O)O)C[C@H](O)[C@@H]1O (some centres not stated),x,-1.8%,27.6%,1.1,2.1%,8.0%
COc1ccc(C(c2nnnn2CC2CCCO2)N2CCN(c3cccc(C)c3C)CC2)cc1 (configuration not stated),4.4%,-15.5%,-13.3%,-22.8,u,18.4µM*

# Assay outcomes (PubChem BioAssay)
